Source: PubChem BioAssay AID1159580 (chemical genetic matrix, 2015)
Out of some 5,500 compounds screened, about 2,000 (36%) were called active. Roughly 18% stayed inconclusive and do not appear here. No stated cut-off is given here; in the data, active means normalized growth mostly below about 0.91 (no sharp cut-off); inconclusive means no clear call, values can overlap the other calls; inactive means mostly above about 0.92. This is one part of the list.

Assay: chemical genetic growth profiling, strain panel (AID 1159580);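 further: tested at 20 µM; growth read once vehicle control cultures reached saturation at 30 °C; 1 = growth at the plate median or of vehicle wells; lower values mean less growth of the strain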
Conditions: growth OD

Measured: normalized growth

O=C(CCc1ccc(O)cc1)c1c(O)cc(O)cc1O[C@@H]1O[C@H](CO)[C@@H](O)[C@H](O)[C@H]1O
inactive: S. cerevisiae deletion strains, locus YJR075W, strain HOC1, active compounds read low 1.05 | S. cerevisiae deletion strains, locus YKL009W, strain mrt4, active compounds read low 0.978 | S. cerevisiae deletion strains, locus YKL068W, active compounds read low 1 | S. cerevisiae deletion strains, locus YKL085W, strain MDH1 (second series), active compounds read low 0.988 | S. cerevisiae deletion strains, locus YKL085W, strain MDH1, active compounds read low 0.988 | S. cerevisiae deletion strains, locus YKL160W, strain elf1, active compounds read low 1.01 | S. cerevisiae deletion strains, locus YKR001C, strain vps1, active compounds read low 1 | S. cerevisiae deletion strains, locus YKR026C, strain gcn3, active compounds read low 1.01 | S. cerevisiae deletion strains, locus YKR091W, strain srl3, active compounds read low 1.01 | S. cerevisiae deletion strains, locus YLL001W, strain dnm1, active compounds read low 1.01 | S. cerevisiae deletion strains, locus YLL026W, active compounds read low 1.02 | S. cerevisiae deletion strains, locus YLL041C, strain sdh2, active compounds read low 1.01 | S. cerevisiae deletion strains, locus YLR027C, strain aat2, active compounds read low 1.01 | S. cerevisiae deletion strains, locus YLR039C, strain RIC1, active compounds read low 1.08 | S. cerevisiae deletion strains, locus YLR058C, strain SHM2, active compounds read low 1.01 | S. cerevisiae deletion strains, locus YLR102C, strain apc9, active compounds read low 1.01 | S. cerevisiae deletion strains, locus YLR113W, strain HOG1, active compounds read low 0.956 | S. cerevisiae deletion strains, locus YLR221C, strain rsa3, active compounds read low 1.02 | S. cerevisiae deletion strains, locus YLR258W, strain gsy2, active compounds read low 1.04 | S. cerevisiae deletion strains, locus YLR262C, strain YPT6 (second series), active compounds read low 1.02 | S. cerevisiae deletion strains, locus YLR262C, strain YPT6, active compounds read low 1.14 | S. cerevisiae deletion strains, locus YLR268W, strain sec22, active compounds read low 1 | S. cerevisiae deletion strains, locus YLR320W, strain mms22, active compounds read low 1.02 | S. cerevisiae deletion strains, locus YLR330W, strain CHS5, active compounds read low 1.01 | S. cerevisiae deletion strains, locus YLR342W, strain FKS1 (second series), active compounds read low 1.01 | S. cerevisiae deletion strains, locus YLR342W, strain FKS1, active compounds read low 1.02 | S. cerevisiae deletion strains, locus YLR357W, strain rsc2, active compounds read low 1 | S. cerevisiae deletion strains, locus YLR370C, strain arc18, active compounds read low 1.01 | S. cerevisiae deletion strains, locus YLR371W, strain rom2, active compounds read low 0.997 | S. cerevisiae deletion strains, locus YLR384C, strain iki3, active compounds read low 1.03 | S. cerevisiae deletion strains, locus YLR418C, strain cdc73, active compounds read low 1.03 | S. cerevisiae deletion strains, locus YML016C, strain PPZ1, active compounds read low 1.02 | S. cerevisiae deletion strains, locus YML032C, strain rad52, active compounds read low 0.986 | S. cerevisiae deletion strains, locus YML120C, strain ndi1, active compounds read low 1.01 | S. cerevisiae deletion strains, locus YML124C, strain tub3, active compounds read low 0.993 | S. cerevisiae deletion strains, locus YMR058W, strain fet3, active compounds read low 1.02 | S. cerevisiae deletion strains, locus YMR078C, strain ctf18, active compounds read low 0.991 | S. cerevisiae deletion strains, locus YMR125W, strain sto1, active compounds read low 1.02 | S. cerevisiae deletion strains, locus YMR129W, active compounds read low 1.01 | S. cerevisiae deletion strains, locus YMR205C, strain PFK2, active compounds read low 1.02 | S. cerevisiae deletion strains, locus YMR223W, strain ubp8, active compounds read low 0.992 | S. cerevisiae deletion strains, locus YMR231W, strain pep5, active compounds read low 1.01 | S. cerevisiae deletion strains, locus YMR263W, strain SAP30, active compounds read low 1.03 | S. cerevisiae deletion strains, locus YMR307W, strain GAS1, active compounds read low 1.23 | S. cerevisiae deletion strains, locus YNL067W, strain RPL9B, active compounds read low 1.04 | S. cerevisiae deletion strains, locus YNL071W, strain lat1, active compounds read low 1.01 | S. cerevisiae deletion strains, locus YNL153C, strain GIM3, active compounds read low 1.04 | S. cerevisiae deletion strains, locus YNL183C, strain NPR1, active compounds read low 0.937 | S. cerevisiae deletion strains, locus YNL209W, strain ssb2, active compounds read low 1.01 | S. cerevisiae deletion strains, locus YNL233W, strain BNI4, active compounds read low 1.03 | S. cerevisiae deletion strains, locus YNL248C, strain rpa49, active compounds read low 1.01 | S. cerevisiae deletion strains, locus YNL250W, strain rad50, active compounds read low 0.986 | S. cerevisiae deletion strains, locus YNL271C, strain bni1, active compounds read low 0.992 | S. cerevisiae deletion strains, locus YNL298W, strain CLA4, active compounds read low 0.998 | S. cerevisiae deletion strains, locus YNL307C, strain MCK1, active compounds read low 0.991 | S. cerevisiae deletion strains, locus YNL322C, strain KRE1 (second series), active compounds read low 1.02 | S. cerevisiae deletion strains, locus YNL322C, strain KRE1, active compounds read low 1.02 | S. cerevisiae deletion strains, locus YNR049C, strain mso1, active compounds read low 1.02 | S. cerevisiae deletion strains, locus YNR052C, strain pop2, active compounds read low 0.982 | S. cerevisiae deletion strains, locus YOL012C, strain htz1 0.98 | S. cerevisiae deletion strains, locus YOL147C, strain pex11, active compounds read low 0.996 | S. cerevisiae deletion strains, locus YOR001W, strain rrp6, active compounds read low 1.04 | S. cerevisiae deletion strains, locus YOR061W, strain CKA2, active compounds read low 1.02 | S. cerevisiae deletion strains, locus YOR069W, strain VPS5, active compounds read low 1.01 | S. cerevisiae deletion strains, locus YOR070C, strain gyp1, active compounds read low 1 | S. cerevisiae deletion strains, locus YOR080W, strain dia2, active compounds read low 1.03 | S. cerevisiae deletion strains, locus YOR083W, strain WHI5, active compounds read low 1.01 | S. cerevisiae deletion strains, locus YOR106W, strain vam3, active compounds read low 1.01 | S. cerevisiae deletion strains, locus YOR136W, strain idh2, active compounds read low 0.994 | S. cerevisiae deletion strains, locus YOR144C, strain elg1, active compounds read low 1 | S. cerevisiae deletion strains, locus YOR184W, strain ser1, active compounds read low 1.03 | S. cerevisiae deletion strains, locus YOR231W, strain MKK1, active compounds read low 0.993 | S. cerevisiae deletion strains, locus YOR265W, strain rbl2, active compounds read low 1.01 | S. cerevisiae deletion strains, locus YOR270C, strain vph1, active compounds read low 1.03 | S. cerevisiae deletion strains, locus YOR290C, strain snf2, active compounds read low 0.988 | S. cerevisiae deletion strains, locus YOR316C, strain cot1, active compounds read low 1.02 | S. cerevisiae deletion strains, locus YPL051W, strain arl3, active compounds read low 1.01 | S. cerevisiae deletion strains, locus YPL078C, strain atp4, active compounds read low 1.02 | S. cerevisiae deletion strains, locus YPL106C, strain sse1, active compounds read low 1.02 | S. cerevisiae deletion strains, locus YPL240C, strain hsp82, active compounds read low 1.01 | S. cerevisiae deletion strains, locus YPL241C, strain CIN2, active compounds read low 1.02 | S. cerevisiae deletion strains, locus YPL256C, strain CLN2, active compounds read low 0.966 | S. cerevisiae deletion strains, locus YPR119W, strain clb2, active compounds read low 0.992 | S. cerevisiae deletion strains, locus YPR141C, strain kar3, active compounds read low 0.987 | S. cerevisiae deletion strains, locus YPR163C, strain tif3, active compounds read low 0.993 | S. cerevisiae deletion strains, locus YPR167C, strain met16, active compounds read low 1.01 | S. cerevisiae deletion strains, strain wtn01, active compounds read low 1 | S. cerevisiae strains, strain wild type, active compounds read low 1.02
